# In PubChem BioAssay AID2073 (Sanford-Burnham Center for Chemical Genomics, 2009):
# The whole screen tested about 290,000 compounds, of which about 570 (0.2%) were called active. Roughly 1% stayed inconclusive and do not appear here. Cut-off read from the data, not from the text of the source: active = inhibition mostly above about 51% (no sharp cut-off); inconclusive = no clear call, values can overlap the other calls; inactive = mostly below about 53%. What follows is part of a selection rich in actives, with near analogues and random picks from the rest.
# Biological target: Voltage-dependent N-type calcium channel subunit alpha-1B (Homo sapiens) (UniProt Q00975)
# Assay: inhibitors of Mint1-CaV2.2 protein interaction, biochemical, HTRF (AID 2073)
# Conditions: at 20 µM, stronger effect = higher value
# Chain of Voltage-dependent N-type calcium channel subunit alpha-1B (Homo sapiens) (Q00975 whole entry, looked up): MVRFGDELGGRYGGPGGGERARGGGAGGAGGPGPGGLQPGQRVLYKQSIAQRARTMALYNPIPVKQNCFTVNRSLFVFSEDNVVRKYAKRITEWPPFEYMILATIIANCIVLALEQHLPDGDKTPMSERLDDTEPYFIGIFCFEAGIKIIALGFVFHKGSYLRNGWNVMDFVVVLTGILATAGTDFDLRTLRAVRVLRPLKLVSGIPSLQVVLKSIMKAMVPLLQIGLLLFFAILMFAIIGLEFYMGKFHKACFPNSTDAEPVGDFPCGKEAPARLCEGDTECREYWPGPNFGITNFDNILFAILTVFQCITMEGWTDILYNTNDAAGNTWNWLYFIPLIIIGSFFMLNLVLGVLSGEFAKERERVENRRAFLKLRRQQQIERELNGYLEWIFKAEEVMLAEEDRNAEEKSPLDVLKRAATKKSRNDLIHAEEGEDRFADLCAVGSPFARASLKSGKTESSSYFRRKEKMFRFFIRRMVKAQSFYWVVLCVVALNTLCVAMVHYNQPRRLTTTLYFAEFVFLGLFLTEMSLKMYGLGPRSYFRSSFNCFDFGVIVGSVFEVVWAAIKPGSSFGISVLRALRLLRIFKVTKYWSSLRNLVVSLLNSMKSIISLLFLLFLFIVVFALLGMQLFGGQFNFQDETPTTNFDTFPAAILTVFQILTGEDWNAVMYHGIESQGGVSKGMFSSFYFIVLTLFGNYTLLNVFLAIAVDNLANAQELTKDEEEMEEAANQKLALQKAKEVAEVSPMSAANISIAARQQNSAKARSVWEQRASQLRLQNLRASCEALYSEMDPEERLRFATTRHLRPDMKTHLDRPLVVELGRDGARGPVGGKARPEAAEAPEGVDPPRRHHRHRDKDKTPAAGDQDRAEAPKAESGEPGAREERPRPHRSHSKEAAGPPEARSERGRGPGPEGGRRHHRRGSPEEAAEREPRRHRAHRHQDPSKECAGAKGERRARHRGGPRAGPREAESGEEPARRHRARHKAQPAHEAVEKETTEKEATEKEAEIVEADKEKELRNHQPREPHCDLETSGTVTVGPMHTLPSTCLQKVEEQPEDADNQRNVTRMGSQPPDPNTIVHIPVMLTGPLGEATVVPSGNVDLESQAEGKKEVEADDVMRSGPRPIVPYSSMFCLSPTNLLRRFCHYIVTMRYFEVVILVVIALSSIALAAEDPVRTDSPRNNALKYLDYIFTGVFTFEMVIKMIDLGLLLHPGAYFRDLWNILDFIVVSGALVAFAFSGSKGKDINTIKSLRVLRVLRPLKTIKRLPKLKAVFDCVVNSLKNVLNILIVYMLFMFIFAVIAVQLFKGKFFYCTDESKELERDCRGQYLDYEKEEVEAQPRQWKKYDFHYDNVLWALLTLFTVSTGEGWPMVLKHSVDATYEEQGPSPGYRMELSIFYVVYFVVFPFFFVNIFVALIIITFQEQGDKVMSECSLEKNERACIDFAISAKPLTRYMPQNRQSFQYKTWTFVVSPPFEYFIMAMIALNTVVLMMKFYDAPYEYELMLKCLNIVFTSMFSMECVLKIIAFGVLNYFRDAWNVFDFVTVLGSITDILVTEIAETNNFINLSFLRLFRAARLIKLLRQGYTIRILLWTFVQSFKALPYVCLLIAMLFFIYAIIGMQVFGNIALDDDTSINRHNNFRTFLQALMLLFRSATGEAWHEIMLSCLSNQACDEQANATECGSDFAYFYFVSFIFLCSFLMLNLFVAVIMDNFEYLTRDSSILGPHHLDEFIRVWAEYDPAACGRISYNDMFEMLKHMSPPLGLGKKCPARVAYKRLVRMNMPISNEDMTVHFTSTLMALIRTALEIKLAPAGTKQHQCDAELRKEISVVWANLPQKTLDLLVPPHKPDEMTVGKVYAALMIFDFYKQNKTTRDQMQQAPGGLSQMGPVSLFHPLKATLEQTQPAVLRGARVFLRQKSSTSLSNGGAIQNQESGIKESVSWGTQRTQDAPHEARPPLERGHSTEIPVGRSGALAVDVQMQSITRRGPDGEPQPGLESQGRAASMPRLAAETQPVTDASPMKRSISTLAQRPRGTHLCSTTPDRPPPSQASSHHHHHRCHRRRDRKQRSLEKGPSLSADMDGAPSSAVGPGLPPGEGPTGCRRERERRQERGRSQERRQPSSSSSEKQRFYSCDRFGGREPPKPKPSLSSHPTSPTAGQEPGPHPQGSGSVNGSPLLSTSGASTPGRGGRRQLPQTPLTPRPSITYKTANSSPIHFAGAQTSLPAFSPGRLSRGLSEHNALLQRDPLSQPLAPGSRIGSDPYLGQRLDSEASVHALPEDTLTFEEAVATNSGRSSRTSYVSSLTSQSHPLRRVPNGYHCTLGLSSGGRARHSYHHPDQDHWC
row,Structure (SMILES),inhibition
1,COCCNC(=O)c1cccc(Nc2nc(-c3ccccc3)c3cc(Cl)ccc3n2)c1,54.5% (active)
2,Cc1ccsc1/C=N/NC(=O)CO,7.8% (inactive)
3,COc1ccccc1NC(=O)c1c(NC(=O)CCC(=O)O)sc2c1CCCCC2,25% (inactive)
4,CN1CCN(S(=O)(=O)c2cccc(C(=O)Oc3ccccc3Cl)c2)CC1,14.6% (inactive)
5,O=C1NN(c2ccccc2)C(=O)/C1=C\c1ccc(-c2cc([N+](=O)[O-])ccc2O)o1,31.4% (inactive)
6,Cc1nc(C(C)N(C)Cc2nc(Cc3ccccc3F)no2)c(C)s1 (centres undefined),-15.7% (inactive)
7,COc1cccc(-c2nn(-c3ccccc3)cc2C(=O)O)c1,1.6% (inactive)
8,CCc1cc(C(=O)N2CCCC(C(=O)c3ccc(C(F)(F)F)cc3)C2)n(C)n1 (centres undefined),5.5% (inactive)
9,CNc1ccc(Br)cc(C(=O)/C=C/c2cccc(Cl)c2Cl)c1=O,41.9% (inactive)
10,COC(=O)C1C(=O)NC(SC)=C(C#N)C1c1ccccc1 (centres undefined),-20.5% (inactive)
11,CCN1CCCC1CNC(=O)c1cc2c(C)nc3ccccc3c2o1 (centres undefined),5.2% (inactive)
12,O=C(Nc1ccc2c(c1)nc1n2CCN(C2CCCCC2)C1)c1ccco1,57.2% (active)
13,O=C(Nc1ccc(N2CCOCC2)cc1)Nc1ccc2nc(-c3ccco3)c(-c3ccco3)nc2c1,48.8% (inactive)
14,O=S(=O)(NCc1ccccc1)NCc1ccccc1,0.7% (inactive)
15,CC(NCC(O)c1ccc([N+](=O)[O-])cc1)C12CC3CC(CC(C3)C1)C2 (centres undefined),0.6% (inactive)
16,CC(=O)Sc1nc(-c2ccccc2)[nH]c1S(=O)(=O)c1ccc(C)cc1,82.4% (active)
17,Cc1ccc2oc(-c3ccc(NC(=O)c4ccc5c(c4)OCO5)cc3)nc2c1,6.7% (inactive)
18,CC(=O)N1CCN(C(=O)c2ccc3c(c2)OCCO3)CC1,16.6% (inactive)
19,O=C(O)C=C1CCN(c2ncc(C(F)(F)F)cc2Cl)CC1,13.7% (inactive)
20,CCOC(=O)c1ccc(N2C(=O)c3n[nH]c(C)c3C2c2ccco2)cc1 (centres undefined),-2.1% (inactive)

row,Structure (SMILES),inhibition
1,Nc1nc(N2CCN(c3ccccc3)CC2)n[nH]1,-13.2% (inactive)
2,CCCCc1nc2sc3c(=O)n(N)cnc3c2c2c1CCCC2,8.9% (inactive)
3,C/C(=N\NC(N)=S)C1(C)CCCCC1,1.7% (inactive)
4,O=C(COC(=O)c1cccs1)NCc1ccco1,-0.7% (inactive)
5,CC(C)c1ccc(C2NC(=S)NC3=C2C(=O)CC(C)(C)C3)cc1 (centres undefined),-9.1% (inactive)
6,CCCCc1ccc(-c2csc(/C(C#N)=C/c3ccc(C)o3)n2)cc1,16.8% (inactive)
7,COc1ccccc1/C=c1\sc2nc(-c3ccco3)nn2c1=O,35.1% (inactive)
8,O=C(Nc1ccc2c(c1)OCO2)C1CC(=O)N(c2cccc(Cl)c2)C1 (centres undefined),-1.9% (inactive)
9,CCCn1c(O)c(C=Nc2ccccc2)sc1=S,35.6% (inactive)
10,Cn1c(=O)c(C(=O)COC(=O)c2cc(-c3ccccc3)nc3ccccc23)c(N)n(Cc2ccccc2)c1=O,26.2% (inactive)
11,COc1cc(/C=C/c2ccc3cccc(O)c3n2)ccc1O,21.1% (inactive)
12,CCC(C)(C)n1nnnc1C(c1cc2ccc(OC)cc2[nH]c1=O)N1CCc2ccccc21 (centres undefined),19.3% (inactive)
13,CC1CC(C)CN(C(=O)c2ccc3c(c2NCCO)C(=O)c2ccccc2C3=O)C1 (centres undefined),59% (active)
14,CN(C)CCNc1c(N)c(=O)oc2ccccc12,-16.1% (inactive)
15,CCOC(=O)N1CCC(C(=O)NNC(=O)c2ccc(Cl)cc2Cl)CC1,6.9% (inactive)
16,CSCCC(NC(=O)OC(C)(C)C)C(=O)NC(C(=O)NC(CC(C)C)C(N)=O)C(C)C (centres undefined),15.6% (inactive)
17,O=c1c(Cl)nc2cc(Cl)ccc2n1CCNc1ncc(C(F)(F)F)cc1Cl,-81.2% (inactive)
18,COc1ccccc1CN(C)C(=O)c1cnc(C)cn1,5.7% (inactive)
19,CN(C)c1nc(=NCc2ccco2)ss1,67.8% (active)
20,Cc1cccc(C(=O)O)c1NC(=O)Cc1cccc2ccccc12,9.3% (inactive)

row,Structure (SMILES),inhibition
1,CCCc1ccc(-c2cc(C(=O)N/N=C/c3ccc([N+](=O)[O-])o3)c3ccccc3n2)cc1,27.9% (inactive)
2,Oc1c(Br)cc(/C=N/n2c(-c3ccccc3)n[nH]c2=S)c(O)c1Br,-12.3% (inactive)
3,Cc1nc2cc(NC(=O)N3CCN(c4ccccn4)CC3)ccc2o1,0% (inactive)
4,CCOC(=O)C1=C(O)c2ccccc2C(=O)/C1=C\c1ccc(CC)cc1,54.8% (active)
5,CC1CCN(C(=O)CCc2ccc(S(=O)(=O)NC(C)C)cc2)CC1,28.5% (inactive)
6,COc1ccc(N2C(=O)C(Cl)=C(Oc3cccc(OC)c3)C2=O)cc1,56.7% (active)
7,COC(=O)c1sc2ccccc2c1NC(=O)c1ccc(S(=O)(=O)N2CCCCC2C)cc1 (centres undefined),-0.4% (inactive)
8,O=[N+]([O-])c1ccc(-c2cnc3ccccc3n2)cc1,6.2% (inactive)
9,N#Cc1c(N2CCCCC2)nc(N2CCCCC2)c2c1CCN(Cc1ccccc1)C2,16.2% (inactive)
10,O=C1/C(=C/c2ccco2)CCc2ccccc21,15.3% (inactive)
11,O=S(=O)(Nc1ccncc1)c1cc(Cl)c(Cl)cc1Cl,12.2% (inactive)
12,O=[N+]([O-])c1ccccc1-c1ccc(/C=N/n2cnnc2)o1,-7.6% (inactive)
13,CNC(=S)Nc1ccc(Nc2ccccc2)cc1,-5.3% (inactive)
14,Cc1ccc(NC(=O)CN(C)c2ccc(S(=O)(=O)N3CCCC3)cn2)cc1,-2.9% (inactive)
15,Cc1nn(Cc2noc(C(=O)NCCc3ccccn3)n2)c(C)c1Br,7.3% (inactive)
16,Cc1cc(=O)[nH]c(Nc2cccc(C(F)(F)F)c2)n1,-2.3% (inactive)
17,NNC(=O)c1oc2nc(-c3ccccc3)cc(-c3ccccc3)c2c1N,18.4% (inactive)
18,CC1CN(S(=O)(=O)c2ccccc2)C(C)CN1S(=O)(=O)c1ccccc1 (centres undefined),2.3% (inactive)
19,NNC(=O)c1cc(O)c(O)c(O)c1,63.1% (active)
